Test systems include RIPK5; ROCK1; ROCK2; ROS1; S6K1; SBK1; SGK2; SGK3.
Conditions in all cases: concentration: 1 μM, replicates: in singlicate; n = 1
Assay [1] concerns RPS6KA4(Kin.Dom.1-N-terminal).
The subject of assay [2] is RPS6KA4(Kin.Dom.2-C-terminal).
The test system of assay [3] is RPS6KA5(Kin.Dom.1-N-terminal).
Assay [4] has as its system RPS6KA5(Kin.Dom.2-C-terminal).
Assay [5] deals with T1, RSK1(Kin.Dom.1-N-terminal).
T1 construct: gene RPS6KA1

Assay [6] deals with T2, RSK1(Kin.Dom.2-C-terminal).
T2 construct: gene RPS6KA1

The test system of assay [7] is T3, RSK2(Kin.Dom.1-N-terminal).
T3 construct: gene RPS6KA3

Assay [8] concerns T4, RSK2(Kin.Dom.2-C-terminal).
T4 construct: gene RPS6KA3

For assay [9], the system named is T5, RSK3(Kin.Dom.1-N-terminal).
T5 construct: gene RPS6KA2

Assay [10] relates to T6, RSK3(Kin.Dom.2-C-terminal).
T6 construct: gene RPS6KA2

Assay [11] concerns T7, RSK4(Kin.Dom.1-N-terminal).
T7 construct: gene RPS6KA6

In assay [12] the test system is T8, RSK4(Kin.Dom.2-C-terminal).
T8 construct: gene RPS6KA6

Structures are written as SMILES.
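Further: KINOMEscan kinase panel screen.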

Turning to `COc1ccc(Nc2nccc(N3CCC(NC(=O)Nc4cccc(C(C)=O)c4)C3)n2)cc1` (stereo not shown) [GSK1379731], the “%Inh” value with RIPK5 is 0%; with ROCK1 it was 25%; with ROCK2, 0%; in the assay with ROS1 it was 4%; in [1], 2%; in [2], 0%. The “%Inh” value in assay [3], in assay [4], in assay [5], in assay [6], in [7] and in assay [8] was 0% throughout. The “%Inh” value turned out to be 1% in assay [9]; 0% in [10]; 0% in [11]; 2% in assay [12]; 9% in the assay on S6K1; 20% in the assay with SBK1. Moreover, the “%Inh” value in the assay on SGK2 and with SGK3 was 0% each time.

With `Cc1nnc(-c2ccc(C)c(-c3ccc(C(=O)Nc4ccc(NS(C)(=O)=O)cc4)cc3)c2)o1` [GW702865], the “%Inh” value in the assay with RIPK5 worked out at 4%; with ROCK1 it was 0%; in the assay on ROCK2 it was 11%; with ROS1, 0%; in assay [1] it was 1%; in assay [2], 0%. Moreover, the “%Inh” value is listed as 0% in assay [3]; 17% in assay [4]; 13% in assay [5]; 0% in [6]; 0% in [7]; 0% in assay [8]. Besides, the “%Inh” value (in assay [9]; in assay [10]; in [11]; in assay [12]; in the assay on S6K1; with SBK1) was 0% throughout. The figures for the “%Inh” value with SGK2 and in the assay on SGK3 were 0% and 4%, respectively.

Consider `NS(=O)(=O)c1cccc(-c2ccc3ncc(N4CCOCC4)nc3c2)c1` [GSK1535721], for which the “%Inh” value in the assay on RIPK5 is listed as 8%; in the assay on ROCK1, 0%; in the assay on ROCK2, 0%; in the assay on ROS1, 2%; in assay [1] it was 4%; in [2] it was 0%. Also, the “%Inh” value was 8% in [3]; 13% in assay [4]; 0% in assay [5]; 6% in assay [6]; 15% in assay [7]; 7% in [8]. Besides, the “%Inh” value in assay [9] was 0%; in assay [10], 0%; in assay [11] it was 0%; in assay [12], 0%; with S6K1 it was 10%; in the assay with SBK1, 0%. Also, the results for the “%Inh” value with SGK2 and in the assay with SGK3 were 0% and 9%, respectively.

Turning to `Cc1cccc(-c2nc(-c3ccc(S(C)(=O)=O)cc3)sc2-c2ccncc2)c1`, the “%Inh” value came to 18% with RIPK5; 16% in the assay on ROCK1; 0% in the assay on ROCK2; 23% in the assay on ROS1; 0% in [1]; 3% in assay [2]. For the same compound, the “%Inh” value is 11% in assay [3]; 9% in assay [4]; 0% in assay [5]; 34% in assay [6]; 0% in assay [7]; 25% in assay [8]. The “%Inh” value in assay [9] was found to be 0%; in [10], 4%; in [11], 30%; in assay [12], 15%; in the assay on S6K1, 12%; with SBK1, 1%. The “%Inh” value turned out to be 0% in the assay on SGK2 and 12% with SGK3.

Take `O=c1cc(N2CCOCC2)nc2n(Cc3cccc(Cl)c3Cl)c(C3CC3)nn12` [GSK2358994]: the “%Inh” value in the assay with RIPK5 is reported as 7%; in the assay with ROCK1, 0%; in the assay with ROCK2 it was 0%; in the assay on ROS1, 0%; in [1], 0%; in assay [2], 16%. The “%Inh” value in assay [3] was 0%; in assay [4] it was 0%; in assay [5], 0%; in [6], 17%; in assay [7] it was 0%; in assay [8], 18%. For the same compound, the “%Inh” value is on record as 0% in [9]; 17% in [10]; 0% in [11]; 21% in assay [12]; 15% in the assay on S6K1; 0% in the assay with SBK1. The results for the “%Inh” value in the assay with SGK2 and in the assay on SGK3 were 20% and 0%, respectively.

Regarding `O=c1cc(N2CCOCC2)nc2n(Cc3cccc4ccccc34)ccn12` [GSK2333389], the “%Inh” value worked out at 0% in the assay with RIPK5; 0% in the assay with ROCK1; 19% in the assay on ROCK2; 0% in the assay with ROS1; 12% in assay [1]; 0% in assay [2]. Further, the “%Inh” value in [3], in [4], in assay [5], in assay [6], in assay [7] and in assay [8] was 0% each time. Also, the “%Inh” value amounted to 2% in assay [9]; 0% in assay [10]; 0% in [11]; 8% in assay [12]; 0% in the assay with S6K1; 14% in the assay with SBK1. For the same compound, the “%Inh” value with SGK2 and in the assay with SGK3 was 0% throughout.

In the case of `Cl.Oc1cccc(Nc2ccnc3cc(-c4ccncc4)ccc23)c1` [GW494601], the “%Inh” value in the assay with RIPK5 is on record as 0%; in the assay with ROCK1, 88%; in the assay on ROCK2, 72%; in the assay with ROS1, 34%; in assay [1] it was 0%; in assay [2], 0%. Also, the “%Inh” value in assay [3] is given as 16%; in assay [4] it was 16%; in assay [5] it was 0%; in [6], 13%; in [7], 12%; in assay [8] it was 23%. Also, the “%Inh” value in assay [9] was 0%; in [10], 0%; in assay [11], 0%; in [12] it was 29%; with S6K1 it was 0%; in the assay on SBK1, 34%. The entries for the “%Inh” value in the assay on SGK2 and in the assay with SGK3 were 0% and 3%, respectively.

For the compound `Fc1ccc(-c2nn3c(OCC(F)(F)F)cccc3c2-c2ccncc2)cc1` [GW514784], the “%Inh” value in the assay on RIPK5 amounted to 0%; in the assay with ROCK1, 36%; in the assay with ROCK2, 34%; with ROS1, 13%; in assay [1] it was 10%; in assay [2], 0%. Further, the “%Inh” value in [3] came out at 12%; in [4], 13%; in assay [5], 6%; in assay [6], 29%; in assay [7], 0%; in [8] it was 0%. In addition, the “%Inh” value is listed as 3% in [9]; 8% in assay [10]; 0% in [11]; 89% in assay [12]; 0% in the assay with S6K1; 2% in the assay on SBK1. Further, the “%Inh” value in the assay on SGK2 is on record as 9%; in the assay with SGK3, 0%.

These data come from paper PMC5540273 (PLoS ONE, 2017).
